Measurements published in PubChem BioAssay (EPA / NIEHS).
Values joined by “and” are separate entries in the source; they are usually repeats but may differ in a detail not shown here. Identical values can stand only once. Some compounds were tested as several samples or in several runs, with calls that do not always agree. Active and inactive are the calls of the source. How the source made its calls: active means hit-call score of the fitted dose curve at least 0.9, where 1 is the maximum; inactive means score below 0.9.

Experiments:
[1] = APR_HepG2_P-H2AX_72hr: Apredica 72-hour HepG2 Assay for H2AX Phosphorylation (AID 2282916); details: imaging, actives raise or lower the signal;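 further: phospho-histone H2A.x immunostain intensity per cell marking DNA damage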
How it was run: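 HepG2 cells treated 72 h at 0.39–200 uM, 0.5% DMSO final, duplicates. Formaldehyde-fixed, Triton-permeabilised, immunostained for phospho-H2A.x with Hoechst; fluorescence imaged at 20x, bidirectional fit versus DMSO.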

[2] = APR_HepG2_MitoMembPot_72hr: Apredica 72-hour HepG2 Assay for Mitochondrial Membrane Potential (AID 2282917); details: imaging, actives raise or lower the signal
How it was run: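 HepG2 cells exposed 72 h to compounds at 0.39–200 uM (0.5% v/v DMSO, duplicates); MitoTracker Red CMXRos 250 nM loaded 30 min before 3.7% formaldehyde fixation, imaged by HCS fluorescence. Bidirectional fit versus DMSO.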

[3] = APR_HepG2_MitoticArrest_72hr: Apredica 72-hour HepG2 Assay for Mitotic Arrest (AID 2282918); details: high-content imaging, actives raise or lower the signal
How it was run: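 HepG2, 72 hr exposure, 0.39–200 uM in duplicate, 0.5% v/v DMSO final. Formaldehyde-fixed, Triton-permeabilized, anti-phospho-histone H3/FITC plus Hoechst. ArrayScan imaging at 20x; curves fit bidirectionally against DMSO baseline.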

[4] = APR_HepG2_MicrotubuleCSK_72hr: Apredica 72-hour HepG2 Assay for Microtubule CSK Stabilty (AID 2282919); details: HepG2 microtubule cytoskeleton, high-content imaging, actives raise or lower the signal
How it was run: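 HepG2 human liver cells were dosed for 72 h at ten concentrations from 0.39 to 200 uM in duplicate (0.5% v/v DMSO final). Fixed, permeabilized cells were immunostained for alpha-tubulin (Cy5) with a Hoechst counterstain and imaged at 20x.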

[5] = APR_HepG2_P-H2AX_24hr: Apredica 24-hour HepG2 Assay for H2AX Phosphorylation (AID 2282920); details: high-content imaging, actives raise or lower the signal
How it was run: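 HCS fluorescence imaging of phospho-H2A.x immunostain (with Hoechst 33342 nuclear counterstain) in HepG2 after 24 hr compound exposure; 10 concentrations, 0.39–200 uM, duplicate wells, 0.5% v/v DMSO. Gain or loss of signal fitted relative to DMSO baseline.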

[6] = APR_HepG2_StressKinase_24hr: Apredica 24-hour HepG2 Assay for Stress Kinase (AID 2282922); details: HepG2 stress kinase (phospho-c-Jun) imaging, actives raise or lower the signal
How it was run: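 HepG2 cells exposed 24 hr to compound at 0.39–200 uM (10 concentrations, duplicate), 0.5% v/v DMSO final. Fixed in 3.7% formaldehyde, permeabilized with Triton X-100, immunolabeled for phospho-c-Jun with Hoechst 33342; HCS fluorescence imaging, bidirectional fit versus DMSO.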

[7] = APR_HepG2_MitoMass_72hr: Apredica 72-hour HepG2 Assay for Mitochondrial Mass (AID 2282924); details: high-content imaging, actives raise or lower the signal;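 further: MitoTracker Red CMXRos stain intensity per cell imaged as mitochondrial mass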
How it was run: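 HepG2 cells were exposed for 72 hr to compounds at 0.39–200 uM (ten concentrations, duplicate, 0.5% v/v DMSO final). Live cells were stained with 250 nM MitoTracker Red CMXRos for 30 min, then fixed in 3.7% formaldehyde and imaged by HCS fluorescence.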

[8] = APR_HepG2_NuclearSize_72hr: Apredica 72-hour HepG2 Assay for Nuclear Size (AID 2282925); details: high-content imaging, actives raise or lower the signal
How it was run: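 HepG2 cells were exposed to compounds at ten concentrations from 0.39 to 200 uM (duplicate, 0.5% DMSO final) for 72 hr. After fixation in 3.7% formaldehyde, nuclei were stained with Hoechst 33342 (2 ug/mL) and imaged at 20x.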

[9] = ATG_CRE_CIS: Attagene CIS-FACTORIAL HepG2 Assay for human cAMP Responsive Element (CRE) binding protein 3 (AID 2282926); details: HepG2 CRE cis-reporter, Attagene multiplexed mRNA; actives raise or lower the signal
How it was run: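 Endogenous CRE-binding activity in HepG2 is reported through a cis-regulated transfected reporter. Following a day of exposure, mRNA levels are determined by reverse transcription PCR and fluorescent fragment analysis; fits run in both directions versus DMSO.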

[10] = target: CCAAT/enhancer-binding protein beta (Homo sapiens) (UniProt P17676); assay: ATG_C_EBP_CIS: Attagene CIS-FACTORIAL HepG2 Assay for human CCAAT/Enhancer Binding Protein (C/EBP) beta (AID 2282927); details: HepG2 Attagene cis-factorial transcription factor reporter; actives raise or lower the signal
Chain of CCAAT/enhancer-binding protein beta (Homo sapiens) (P17676 whole entry, looked up): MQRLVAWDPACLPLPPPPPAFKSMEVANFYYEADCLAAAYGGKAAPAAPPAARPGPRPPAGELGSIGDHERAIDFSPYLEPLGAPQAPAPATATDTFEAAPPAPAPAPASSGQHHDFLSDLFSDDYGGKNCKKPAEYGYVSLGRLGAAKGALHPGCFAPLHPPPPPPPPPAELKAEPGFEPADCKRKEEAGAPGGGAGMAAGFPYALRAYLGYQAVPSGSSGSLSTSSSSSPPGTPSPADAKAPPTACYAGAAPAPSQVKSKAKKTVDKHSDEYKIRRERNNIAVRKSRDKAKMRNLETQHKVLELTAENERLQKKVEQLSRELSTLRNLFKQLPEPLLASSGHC
How it was run: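 Following a 24 h incubation with test chemical, transfected HepG2 cells yielded RNA whose reporter transcripts were quantified by RT-PCR and fluorescent capillary electrophoresis, with DMSO serving as baseline for bidirectional fitting.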

[11] = ATG_CMV_CIS: Attagene CIS-FACTORIAL HepG2 Assay for human CMV (Internal Marker) (AID 2282928); details: HepG2 CMV promoter reporter, transcription factor profiling; actives raise or lower the signal;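 further: endpoint acts as a background internal control marker rather than a target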
How it was run: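 CMV internal-marker background readout in transiently transfected HepG2 cells bearing cis-regulated reporter units. Reporter mRNA is measured 24 h after dosing by RT-PCR and capillary electrophoresis, with bidirectional fitting against DMSO.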

[12] = ATG_DR4_LXR_CIS: Attagene CIS-FACTORIAL HepG2 Assay for human Liver X Receptor (LXR), DR4 submotif (AID 2282929); details: HepG2 Attagene DR4 cis-reporter, mRNA transcription; actives raise or lower the signal
How it was run: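 Readout: reporter transcript fluorescence after RT-PCR and capillary electrophoresis, fitted bidirectionally against DMSO controls. Human HepG2 liver cells carried transiently transfected multiplexed reporter constructs; endogenous transcription factor activity measured 24 h post-dosing.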

[13] = ATG_AP_1_CIS: Attagene CIS-FACTORIAL HepG2 Assay for human Activator Protein 1 (AP-1) (AID 2282931); details: HepG2 Attagene cis-factorial AP-1 reporter mRNA; actives raise or lower the signal
How it was run: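 Reporter transcripts were measured 24 h after dosing by RT-PCR and capillary electrophoresis of fluorescent fragments. Cells: HepG2 carrying transfected cis-regulated reporter constructs reading endogenous factor activity. Gain or loss fitted against DMSO.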

[14] = ATG_AP_2_CIS: Attagene CIS-FACTORIAL HepG2 Assay for human Activator Protein 2 (AP-2) (AID 2282932); details: HepG2 AP-2 cis-reporter, Attagene transcription factor profiling; actives raise or lower the signal
How it was run: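 Bidirectional curve fitting against DMSO was applied to reporter mRNA signals from HepG2 cells 24 h after dosing. Cis-promoter reporter units, transiently transfected, were read by RT-PCR plus capillary electrophoresis.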

[15] = ATG_BRE_CIS: Attagene CIS-FACTORIAL HepG2 Assay for human Bone Morphogenetic Protein (BMP) Response Element (BRE) (AID 2282933); details: HepG2 BMP response element reporter, Attagene transcription factor profiling; actives raise or lower the signal
How it was run: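 A HepG2 multiplex reporter system measured inducible reporter mRNA 24 h post-dosing. Detection: RT-PCR, 6-FAM primer extension, HpaI digestion, capillary electrophoresis. Activity fitted bidirectionally relative to DMSO.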

[16] = target: Transcription factor E2F1 (Homo sapiens) (UniProt Q01094); assay: ATG_E2F_CIS: Attagene CIS-FACTORIAL HepG2 Assay for human E2F Transcription Factor 1 (AID 2282935); details: HepG2 Attagene cis-reporter, E2F reporter RNA transcripts; actives raise or lower the signal
Chain of Transcription factor E2F1 (Homo sapiens) (Q01094 whole entry, looked up): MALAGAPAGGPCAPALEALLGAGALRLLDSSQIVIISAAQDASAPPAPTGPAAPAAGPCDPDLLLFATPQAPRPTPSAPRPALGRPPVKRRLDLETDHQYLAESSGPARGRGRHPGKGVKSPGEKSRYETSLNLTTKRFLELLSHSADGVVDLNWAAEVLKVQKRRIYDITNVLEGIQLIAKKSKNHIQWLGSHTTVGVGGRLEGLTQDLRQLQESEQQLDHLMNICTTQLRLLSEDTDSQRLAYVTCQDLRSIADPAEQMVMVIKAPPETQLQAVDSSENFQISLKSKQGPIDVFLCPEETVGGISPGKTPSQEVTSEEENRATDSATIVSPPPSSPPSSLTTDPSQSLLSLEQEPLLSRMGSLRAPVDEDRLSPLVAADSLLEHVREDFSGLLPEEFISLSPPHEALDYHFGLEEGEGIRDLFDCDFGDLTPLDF
How it was run: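 Multiplexed cis-reporter assay: HepG2, transient transfection, 24 h dosing, mRNA quantitation by labeled RT-PCR and CE.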

[17] = APR_HepG2_StressKinase_72hr: Apredica 72-hour HepG2 Assay for Stress Kinase (AID 2282921); details: HepG2 stress kinase (phospho-c-Jun) imaging, actives raise or lower the signal
How it was run: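 HepG2 cells treated 72 hr with 0.39–200 uM compound, 0.5% v/v DMSO, duplicate wells. After formaldehyde fixation and Triton permeabilization, stained with anti-phospho-c-Jun (1:500) and Cy3 secondary, imaged at 20x. Fitted in both directions against DMSO.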

[18] = APR_HepG2_p53Act_72hr: Apredica 72-hour HepG2 Assay for p53 Activation (AID 2282923); details: high-content imaging, actives raise or lower the signal;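 further: average cellular p53 protein immunofluorescence intensity in HepG2 cells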
How it was run: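 HepG2 cells exposed 72 h to 0.39–200 uM in 0.5% DMSO, duplicates. Fixed, permeabilized cells immunostained for p53 (Cy5) with Hoechst; imaged at 20x, fluorescence analyzed bidirectionally against DMSO.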

[19] = target: Retinoic acid receptor alpha (Homo sapiens) (UniProt P10276); assay: ATG_DR5_RAR_CIS: Attagene CIS-FACTORIAL HepG2 Assay for human Retinoic Acid Receptor Alpha (RARE), DR5 submotif (AID 2282934); details: HepG2 Attagene cis-factorial RARE DR5 reporter, mRNA; actives raise or lower the signal
Chain of Retinoic acid receptor alpha (Homo sapiens) (P10276 whole entry, looked up): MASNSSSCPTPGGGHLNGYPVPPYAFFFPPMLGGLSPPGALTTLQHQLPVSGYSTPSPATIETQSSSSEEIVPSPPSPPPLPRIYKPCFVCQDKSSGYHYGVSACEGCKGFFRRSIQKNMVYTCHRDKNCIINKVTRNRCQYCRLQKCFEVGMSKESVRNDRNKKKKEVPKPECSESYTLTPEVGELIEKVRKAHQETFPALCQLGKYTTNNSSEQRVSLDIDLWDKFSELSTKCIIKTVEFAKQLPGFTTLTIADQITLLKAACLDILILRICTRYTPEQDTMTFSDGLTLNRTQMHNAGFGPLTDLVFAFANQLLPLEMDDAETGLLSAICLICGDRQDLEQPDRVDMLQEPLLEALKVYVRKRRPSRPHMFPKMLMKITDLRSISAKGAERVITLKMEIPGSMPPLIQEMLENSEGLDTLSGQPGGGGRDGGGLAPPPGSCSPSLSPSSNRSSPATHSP
How it was run: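 Endpoint fitted in both directions relative to DMSO as negative control. It reflects DR5 cis-element reporter mRNA induction in transiently transfected HepG2 cells, measured 24 h after dosing through RT-PCR and fluorescent capillary electrophoresis.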

[20] = target: Aryl hydrocarbon receptor (Homo sapiens) (UniProt P35869); assay: ATG_Ahr_CIS: Attagene CIS-FACTORIAL HepG2 Assay for human Aryl Hydrocarbon Receptor (Ahr) (AID 2282930); details: HepG2 AhR cis-factorial reporter transcription; actives raise or lower the signal
Chain of Aryl hydrocarbon receptor (Homo sapiens) (P35869 whole entry, looked up): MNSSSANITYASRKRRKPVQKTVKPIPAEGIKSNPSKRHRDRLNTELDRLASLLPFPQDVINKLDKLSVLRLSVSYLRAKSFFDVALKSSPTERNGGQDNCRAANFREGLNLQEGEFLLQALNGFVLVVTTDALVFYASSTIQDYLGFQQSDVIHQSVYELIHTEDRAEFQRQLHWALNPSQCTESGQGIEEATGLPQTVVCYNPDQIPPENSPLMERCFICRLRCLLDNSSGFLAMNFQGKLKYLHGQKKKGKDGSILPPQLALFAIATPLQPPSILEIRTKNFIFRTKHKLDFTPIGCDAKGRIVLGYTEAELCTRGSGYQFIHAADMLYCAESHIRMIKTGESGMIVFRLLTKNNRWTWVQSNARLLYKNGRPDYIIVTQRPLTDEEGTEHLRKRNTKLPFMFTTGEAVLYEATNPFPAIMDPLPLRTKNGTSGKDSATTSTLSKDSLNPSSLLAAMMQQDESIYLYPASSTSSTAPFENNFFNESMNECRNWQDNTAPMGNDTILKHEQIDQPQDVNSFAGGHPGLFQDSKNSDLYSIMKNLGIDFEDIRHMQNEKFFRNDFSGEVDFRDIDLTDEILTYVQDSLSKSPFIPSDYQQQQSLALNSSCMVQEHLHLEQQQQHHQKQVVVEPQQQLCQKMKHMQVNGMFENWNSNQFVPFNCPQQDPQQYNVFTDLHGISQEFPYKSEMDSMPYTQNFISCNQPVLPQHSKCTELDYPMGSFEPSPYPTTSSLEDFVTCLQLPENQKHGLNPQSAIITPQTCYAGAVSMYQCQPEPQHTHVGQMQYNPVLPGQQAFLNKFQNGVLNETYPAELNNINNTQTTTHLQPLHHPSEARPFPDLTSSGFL
How it was run: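 Values derive from bidirectional fitting against DMSO negative control. Underlying signal: cis-element reporter mRNA in transiently transfected HepG2, harvested 24 h post-dose and measured by RT-PCR plus capillary electrophoresis.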

Measured: AC50

CN(C)c1nc(=O)n(C2CCCCC2)c(=O)n1C
not listed: [17] | [18] | [19] | [20]
inactive: all other assays above

O=C(O)C(F)(F)C(F)(F)C(F)(F)C(F)(F)C(F)(F)C(F)(F)C(F)(F)C(F)(F)F
active: [3] 111 µM | [18] 106 µM | [11] 62.9 µM and 267 µM | [12] 81.9 µM and 50 µM | [13] 50.5 µM and 274 µM and 16.7 µM | [15] 248 µM | [16] 55.4 µM
inactive: [2] | [4] | [5] | [17] | [6] | [7] | [8] | [9] | [10] | [11] | [12] | [14] | [15] | [19] | [16]

O=C(NC(=O)c1c(F)cccc1F)Nc1cc(Cl)c(OC(F)(F)C(F)F)c(Cl)c1
active: [3] 16.9 µM | [18] 6.27 µM
not listed: [17] | [20]
inactive: all other assays above

O=C(N[C@H]1CN2CCC1CC2)c1cc2ccoc2cn1
inactive: all assays above

CCCCCCCCOC(=O)c1ccccc1C(=O)OCCCCCCCC
not listed: [20]
inactive: all other assays above

CCOCCOC(C)=O
not listed: [17] | [20]
inactive: all other assays above
